Measurements reported in PubChem BioAssay (Tox21).
Several values for one entry are separate records, joined by “and”; a condition that tells them apart may be missing. Equal values may be shown once. Records with an inconclusive call do not appear. The source holds several records for some structures; these can differ, active in one and inactive in another. Activity calls are given as the source filed them. Unless noted, calls follow the shape of the dose curve; as a rule, active = well fitted curve in the direction sought with a large enough effect in the repeat runs; inconclusive = weak or mixed curves; inactive = no such curve, though single readings can be large; an effect the other way counts as inactive or inconclusive.

What was measured:
[1] = A CellTox Green Cytotoxicity Assay to monitor cytotoxicity in HepG2 cells - 8 hour (AID 1224890); also: nearly all actives have a fitted effect of over 45% in size; also: potency is read from the fitted curve at half-maximal effect
How it was run: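 Continuous culture of HepG2 cells with a membrane-impermeant DNA dye; rising fluorescence marks dead cells. Compound exposure lasted up to 40 h at 37 C, with reads every 8 h from 0 h.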

[2] = qHTS assay to identify small molecule antagonists of the estrogen receptor alpha (ER-alpha) signaling pathway using the BG1 cell line in the presence of 0.1 nM 17-beta-estradiol - cell viability counter screen (AID 1259241); also: nearly all actives have a fitted effect of over 40% in size
How it was run: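 Viability in VM7Luc4E2 cells after 22 hr compound exposure under 0.1 nM 17beta-estradiol stimulation, by CellTiter-Fluor.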

[3] = qHTS assay to identify small molecule antagonists of the androgen receptor (AR) signaling pathway using the MDA cell line in the presence of 0.5 nM R1881 - cell viability counter screen (AID 1259242); also: nearly all actives have a fitted effect of over 45% in size
How it was run: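 Fluorescence from CellTiter-Fluor, which reports protease activity of live cells, was read 30 min after reagent addition to MDA-kb2 cells that had been incubated 16 hr with compound and 0.5 nM R1881.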

[4] = biological target: Androgen receptor (Homo sapiens) (UniProt P10275); assay: qHTS assay to identify small molecule antagonists of the androgen receptor (AR) signaling pathway using the MDA cell line in the presence of 0.5 nM R1881 (AID 1259243); also: nearly all actives have a fitted effect of over 50% in size; also: potency is read from the fitted curve at half-maximal effect
Androgen receptor (Homo sapiens), sequence (P10275 whole entry, looked up): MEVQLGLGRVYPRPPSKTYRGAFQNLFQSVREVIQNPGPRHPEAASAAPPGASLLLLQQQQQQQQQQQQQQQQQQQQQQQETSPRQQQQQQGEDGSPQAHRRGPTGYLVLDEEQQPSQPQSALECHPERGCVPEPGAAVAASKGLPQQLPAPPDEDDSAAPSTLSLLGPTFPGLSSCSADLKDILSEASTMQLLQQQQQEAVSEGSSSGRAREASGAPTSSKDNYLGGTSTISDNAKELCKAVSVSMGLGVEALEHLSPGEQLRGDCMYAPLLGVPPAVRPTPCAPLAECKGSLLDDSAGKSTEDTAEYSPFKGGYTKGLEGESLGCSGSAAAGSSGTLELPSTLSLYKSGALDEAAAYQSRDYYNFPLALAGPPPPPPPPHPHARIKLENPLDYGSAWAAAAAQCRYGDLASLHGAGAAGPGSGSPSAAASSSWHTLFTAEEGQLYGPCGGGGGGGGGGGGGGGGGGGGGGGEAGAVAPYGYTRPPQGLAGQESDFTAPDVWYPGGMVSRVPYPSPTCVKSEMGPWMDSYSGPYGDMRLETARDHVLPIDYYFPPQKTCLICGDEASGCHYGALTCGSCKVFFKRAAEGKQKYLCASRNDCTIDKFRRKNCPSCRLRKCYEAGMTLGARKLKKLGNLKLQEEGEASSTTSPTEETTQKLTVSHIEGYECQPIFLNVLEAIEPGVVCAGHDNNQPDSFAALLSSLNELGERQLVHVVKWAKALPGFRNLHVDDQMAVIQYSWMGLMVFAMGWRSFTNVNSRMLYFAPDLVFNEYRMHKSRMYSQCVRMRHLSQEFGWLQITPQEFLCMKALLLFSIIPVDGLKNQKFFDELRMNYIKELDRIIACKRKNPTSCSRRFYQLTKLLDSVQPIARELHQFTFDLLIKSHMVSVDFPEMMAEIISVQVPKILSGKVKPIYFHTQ
How it was run: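 Inhibition of R1881 (0.5 nM final) induced reporter signal was measured in human MDA-kb2 cells; note the MMTV promoter also responds to GR. Exposure lasted 16 hr at 37C.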

[5] = qHTS assay to identify small molecule phospholipidosis (PLD) inducers (AID 1259344; active = well fitted curve in the direction sought with a large enough effect; an effect the other way counts as inactive or inconclusive)
How it was run: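 Phospholipidosis is scored by imaging LipidTOX-stained pits in HepG2 cells exposed to compound for 24 h at 37 C; pit counts and integrated intensities per well and per cell serve as outputs.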

[6] = qHTS assay to identify small molecule HDAC inhibitors (AID 1259364); also: top concentration of the series differs between compounds; nearly all actives have a fitted effect of over 45% in size
How it was run: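 Endogenous HDAC class I/II activity was measured in wild-type HCT-116 cells by HDAC-Glo luminescence after 2 h compound treatment.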

[7] = qHTS assay to identify small molecule HDAC inhibitors - cell viability counter screen (AID 1259365); also: series mostly up to about 92 µM; nearly all actives have a fitted effect of over 50% in size
How it was run: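 Cytotoxicity was gauged in wild-type HCT-116 cells after a brief 2hr treatment with DMSO-dissolved compounds at 37C and 5% CO2, using CellTiter-Glo luminescence developed for 30min at room temperature.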

[8] = qHTS assay to identify small molecule agonists of the sonic hedgehog signaling (Shh) pathway - cell viability counter screen (AID 1259366); also: nearly all actives have a fitted effect of over 50% in size; also: potency is read from the fitted curve at half-maximal effect
How it was run: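 Stable Gli1-Luc NIH/3T3 clone, 2,000 cells/well. Compound exposure 24hr at 37C. Read-out: CellTiter-Fluor fluorescence.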

[9] = biological target: Estrogen receptor (Homo sapiens) (UniProt P03372); assay: qHTS assay to identify small molecule antagonists of the estrogen receptor alpha (ER-alpha) signaling pathway using the BG1 cell line in the presence of 0.1 nM 17-beta-estradiol (AID 1259244); also: nearly all actives have a fitted effect of over 50% in size
Estrogen receptor (Homo sapiens), sequence (P03372 whole entry, looked up): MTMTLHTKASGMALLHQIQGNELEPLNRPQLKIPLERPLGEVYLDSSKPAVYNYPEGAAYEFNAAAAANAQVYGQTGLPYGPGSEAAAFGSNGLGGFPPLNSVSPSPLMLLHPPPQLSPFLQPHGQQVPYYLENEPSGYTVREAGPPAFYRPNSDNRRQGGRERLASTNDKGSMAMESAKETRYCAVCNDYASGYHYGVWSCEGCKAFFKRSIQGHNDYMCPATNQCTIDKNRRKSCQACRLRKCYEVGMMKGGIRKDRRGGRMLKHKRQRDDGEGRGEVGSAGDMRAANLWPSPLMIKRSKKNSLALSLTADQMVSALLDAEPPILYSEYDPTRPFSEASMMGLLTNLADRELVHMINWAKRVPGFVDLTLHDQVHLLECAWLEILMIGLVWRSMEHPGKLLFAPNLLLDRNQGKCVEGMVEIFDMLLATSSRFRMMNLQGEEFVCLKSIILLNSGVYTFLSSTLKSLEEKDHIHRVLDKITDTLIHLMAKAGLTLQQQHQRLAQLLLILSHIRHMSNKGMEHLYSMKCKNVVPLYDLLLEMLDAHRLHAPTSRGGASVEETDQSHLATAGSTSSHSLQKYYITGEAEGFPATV
How it was run: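 Quantitative high-throughput screen in VM7Luc4E2 cells: compound plus 0.1 nM E2 (final), 22 h, 37C, 5% CO2; ONE-Glo added, 30 min room temperature, luminescence measured.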

[10] = qHTS assay to identify small molecule antagonists of the sonic hedgehog signaling (Shh) pathway - cell viability counter screen (AID 1259367); also: nearly all actives have a fitted effect of over 55% in size; also: potency is read from the fitted curve at half-maximal effect
How it was run: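 Cells: 3T3 Gli1-Luc, 2,000/well, 4 hr pre-incubation. Compounds in DMSO, then conditioned medium. Incubation 24 hr, 37C, 5% CO2. CellTiter-Fluor at 23 hr, 1 hr, fluorescence.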
% is scaled to controls: 0 for no effect and ±100 for the full control effect.

CC(C)(c1ccc(O)cc1)c1ccc(O)cc1
active: Potency [4] 9.58 µM and 6.98 µM
inactive and 12.4 µM (active): Potency [8]
inactive: Potency [1] | outcome [2] | Potency [3] | Potency [5] | Potency [6] | outcome [7]

Cc1cnc(NS(=O)(=O)c2ccc(N)cc2)nc1
inactive: Potency [1] | outcome [2] | Potency [3] | Potency [4] | outcome [9] | Potency [6] | Potency [8] | Potency [10]

NS(=O)(=O)c1cc(C(=O)O)cc(N2CCCC2)c1Oc1ccccc1
inactive: Potency [1] | outcome [2] | Potency [3] | outcome [9] | Potency [5] | Potency [6] | outcome [7] | Potency [8] | Potency [10]

CCSC(=O)N(CC(C)C)CC(C)C
inactive: Potency [1] | outcome [2] | Potency [3] | Potency [4] | outcome [9] | outcome [7] | Potency [8] | Potency [10]

NS(=O)(=O)c1cc2c(cc1Cl)NC(C1CC3C=CC1C3)NS2(=O)=O (stereo unspecified)
inactive: Potency [1] | outcome [2] | Potency [3] | Potency [4] | outcome [9] | Potency [5] | Potency [6] | outcome [7] | Potency [10]

NS(=O)(=O)c1cc(C(=O)NN2C[C@H]3[C@H]4CCC(C4)[C@H]3C2)ccc1Cl
inactive: Potency [1] | outcome [2] | Potency [3] | Potency [4] | outcome [9] | Potency [6] | outcome [7] | Potency [10]

NC(CSCC(=O)O)C(=O)O (stereo unspecified)
inactive: Potency [1] | outcome [2] | Potency [3] | outcome [9] | Potency [5] | Potency [6] | outcome [7] | Potency [8] | Potency [10]

O=S(O)CO
inactive: Potency [1] | outcome [2] | Potency [3] | Potency [4] | outcome [9] | Potency [5] | Potency [6] | outcome [7] | Potency [8] | Potency [10]

CS(=O)(=O)O
inactive: Potency [1] | outcome [2] | Potency [3] | Potency [4] | outcome [9] | Potency [6] | Potency [8] | Potency [10]

OC1CCCCC1c1ccccc1 (stereo unspecified)
inactive: Potency [1] | outcome [2] | Potency [3] | Potency [4] | outcome [9] | outcome [7] | Potency [8] | Potency [10]

Nc1ccc(S(=O)(=O)Nc2ccnn2-c2ccccc2)cc1
inactive: cytotoxicity increase [1] 0.943% [at 15.8 µM] | activity change, negative = cytotoxicity [2] 0.0467% [at 19 µM] | viability change, negative = cytotoxic [3] 0.287% [at 19 µM] | activity change, negative = inhibition [9] 0.724% [at 19 µM] | Potency [5] | activity change, negative = inhibition [6] -2.22% [at 19 µM] | viability change, negative = cytotoxic [8] 10.6% [at 19 µM] | Potency [10]

O=C1NC(=O)[C@@]2(CCOc3ccc(F)cc32)N1
inactive: Potency [1] | outcome [2] | Potency [3] | outcome [9] | Potency [5] | Potency [6] | outcome [7] | Potency [10]

CC1(C)CO[C@@H](CC(=O)O)CN1
inactive: Potency [1] | outcome [2] | Potency [3] | outcome [9] | Potency [5] | Potency [6] | Potency [8] | Potency [10]

C[C@@H]1CCN(C(=O)[C@H](CCCN=C(N)N)NS(=O)(=O)c2cccc3c2NC[C@H](C)C3)[C@@H](C(=O)O)C1
inactive: Potency [1] | outcome [2] | Potency [3] | outcome [9] | Potency [5] | outcome [7] | Potency [8] | Potency [10]

c1ccc(CC2=NCCN2)cc1
inactive: Potency [1] | outcome [2] | Potency [3] | outcome [9] | Potency [5] | Potency [6] | outcome [7] | Potency [8] | Potency [10]

Cc1cccc(C)c1NC(=O)C(C)N (stereo unspecified)
inactive: outcome [2] | Potency [3] | outcome [9] | Potency [5] | Potency [6] | outcome [7] | Potency [8] | Potency [10]
active: Potency [1] 21.3 µM

Nc1c2c(nc3ccccc13)CCCC2O (stereo unspecified)
inactive: Potency [1] | outcome [2] | Potency [3] | outcome [9] | Potency [5] | Potency [6] | outcome [7] | Potency [8] | Potency [10]

COc1cc(C(=O)N2CCCCCCC2)cc(OC)c1OC
inactive: Potency [1] | outcome [2] | Potency [3] | outcome [9] | Potency [5] | Potency [6] | outcome [7] | Potency [8] | Potency [10]

NCCCNCCSP(=O)(O)O
inactive: cytotoxicity increase [1] 0.329% [at 6.97 µM] | activity change, negative = cytotoxicity [2] -0.971% [at 8.39 µM] | viability change, negative = cytotoxic [3] 0.214% [at 8.39 µM] | activity change, negative = inhibition [9] 3.05% [at 8.39 µM] | Potency [5] | activity change, negative = inhibition [6] -1.97% [at 8.39 µM] | activity change, negative = cytotoxicity [7] 0.673% [at 8.39 µM] | viability change, negative = cytotoxic [10] 5.98% [at 8.39 µM]

Cc1cc2c(cc1S(N)(=O)=O)S(=O)(=O)CCC2
inactive: Potency [1] | outcome [2] | Potency [3] | outcome [9] | Potency [5] | Potency [6] | outcome [7] | Potency [10]

Cc1c(NC(C)C)c(=O)n(-c2ccccc2)n1C
inactive: Potency [1] | outcome [2] | Potency [3] | outcome [9] | Potency [5] | Potency [6] | Potency [8] | Potency [10]

COC(=O)C1=C(C)NC(C)=C(C(=O)OC)C1c1ccccc1[N+](=O)[O-]
inactive: Potency [1] | outcome [2] | Potency [3] | outcome [9] | Potency [5] | Potency [6]
30.7 µM (active) and inactive: Potency [10]
active: Potency [8] 27.3 µM

COC(=O)c1c(Cl)c(Cl)c(C(=O)OC)c(Cl)c1Cl
inactive and 110 nM (active): Potency [1]
inactive: outcome [2] | Potency [3] | outcome [9] | Potency [5] | Potency [6] | outcome [7] | Potency [10]

CCN1CCC[C@H]1CNC(=O)c1c(O)c(Cl)cc(Cl)c1OC
inactive: Potency [1] | outcome [2] | Potency [3] | outcome [9] | Potency [5] | outcome [7] | Potency [10]

CCOC(=O)Nc1ccc(NCc2ccc(F)cc2)nc1N
inactive: Potency [1] | outcome [2] | Potency [3] | outcome [9] | Potency [5] | outcome [7] | Potency [8] | Potency [10]

CC(C)(C)c1nnc(NS(=O)(=O)c2ccccc2)s1
inactive: Potency [1] | outcome [2] | Potency [3] | outcome [9] | Potency [5] | Potency [6] | Potency [8] | Potency [10]
